From PubChem BioAssay (NCI)
This is part of a sample that, as a whole, favours compounds with a hit. Of some 79,000 tested, about 15% had one in any assay. The source made the active and inactive calls. Rule as the data show it: active = growth inhibition above about 70%; inactive = the rest.

Assays:
[1] = NCI Yeast Anticancer Drug Screen. Data for the rad52 strain (AID 147);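 also: 0% = growth of vehicle-treated control cultures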; conditions: S. cerevisiae rad52 mutant growth inhibition, stronger effect = higher value
Summary of the method: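 DNA repair-defective yeast; compound exposure; growth scored against vehicle controls.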

[2] = NCI Yeast Anticancer Drug Screen. Data for the wt1 strain (AID 149);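 also: 0% = growth of vehicle-treated wt1 cultures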; conditions: S. cerevisiae wt1 strain (SPY 50644) growth inhibition, stronger effect = higher value
Summary of the method: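 Readout: yeast growth inhibition, normalised to vehicle controls, in the wt1 strain exposed to test compounds.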

[3] = NCI Yeast Anticancer Drug Screen. Data for the mgt1 strain (AID 153); conditions: S. cerevisiae mgt1 mutant growth inhibition, stronger effect = higher value
Summary of the method: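 Growth inhibition relative to vehicle controls was scored for the mgt1 yeast strain after compound exposure.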

[4] = NCI Yeast Anticancer Drug Screen. Data for the rad50 strain (AID 155);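 also: 0% = growth of vehicle-only cultures of the same strain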; conditions: S. cerevisiae rad50 strain growth inhibition, stronger effect = higher value
Summary of the method: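 Compounds were tested on a yeast strain with an engineered DNA damage repair alteration; the reported value is growth inhibition normalised to vehicle treatment.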

[5] = NCI Yeast Anticancer Drug Screen. Data for the mec2-1 strain (AID 157); conditions: S. cerevisiae mec2-1 strain, stronger effect = higher value
Summary of the method: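 Growth inhibition is read against vehicle-treated controls after compound exposure of the mec2-1 yeast strain, which is defective in DNA damage repair or cell cycle control.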

[6] = NCI Yeast Anticancer Drug Screen. Data for the rad14 strain (AID 159);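 also: 0% = growth of vehicle-treated control cultures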; conditions: S. cerevisiae rad14 strain growth inhibition, stronger effect = higher value
Summary of the method: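 Compound-treated yeast with a defined DNA-repair lesion; growth inhibition normalised to vehicle-treated cultures.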

[7] = NCI Yeast Anticancer Drug Screen. Data for the sgs1 mgt1 strain (AID 161);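 also: 0% = growth of cultures given vehicle only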; conditions: S. cerevisiae sgs1 mgt1 strain, stronger effect = higher value
Summary of the method: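 Yeast cells carrying a defined DNA-repair defect were exposed to test compounds. Growth inhibition was measured relative to vehicle-treated controls.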

[8] = NCI Yeast Anticancer Drug Screen. Data for the CLN2oe strain (AID 163);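 also: 0% = growth of vehicle-only control cultures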; conditions: S. cerevisiae CLN2oe strain, stronger effect = higher value
Summary of the method: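 Compound-treated yeast; growth vs vehicle ctrl = % inhibition. Genetically altered strain (cell-cycle control).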

[9] = NCI Yeast Anticancer Drug Screen. Data for the cln2 rad14 strain (AID 165);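 also: 0% = growth equal to vehicle treated cultures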; conditions: S. cerevisiae cln2 rad14 strain, stronger effect = higher value
Summary of the method: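 Growth inhibition, relative to vehicle-treated controls, is the read-out. The test organism is a yeast strain with defined genetic alterations, cln2 rad14.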

[10] = NCI Yeast Anticancer Drug Screen. Data for the bub3 strain (AID 167); conditions: S. cerevisiae bub3 mutant strain, stronger effect = higher value
Summary of the method: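 Growth of a checkpoint-deficient yeast mutant is measured after compound exposure. Values represent inhibition relative to vehicle.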

[11] = NCI Yeast Anticancer Drug Screen. Data for the wt2 strain (AID 169);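 also: 0% = growth of vehicle-treated yeast cultures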; conditions: S. cerevisiae wt2 strain growth inhibition, stronger effect = higher value
Summary of the method: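 Compound exposure of yeast; growth compared with vehicle controls; inhibition reported.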

[12] = NCI Yeast Anticancer Drug Screen. Data for the mlh1 strain (AID 171);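 also: 0% = growth of vehicle-treated control cultures of the same strain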; conditions: S. cerevisiae mlh1 strain growth inhibition, stronger effect = higher value
Summary of the method: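 Compounds are applied to a genetically altered yeast strain, and its growth is compared with that of vehicle-treated cultures to give percent inhibition.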

[13] = NCI Yeast Anticancer Drug Screen. Data for the sgs1 strain (AID 173);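 also: 0% = growth of vehicle-only control cultures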; conditions: S. cerevisiae sgs1 mutant, stronger effect = higher value
Summary of the method: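 Compounds applied to genetically altered yeast; growth compared with vehicle-treated cultures to give % inhibition.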

[14] = NCI Yeast Anticancer Drug Screen. Data for the mlh1 rad18 strain (AID 175); conditions: S. cerevisiae mlh1 rad18 strain growth inhibition, stronger effect = higher value
Summary of the method: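 Cells of a genetically altered yeast strain, deficient in DNA damage repair, were treated with compound. Their growth was then compared with that of vehicle-treated cultures to give inhibition.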

[15] = NCI Yeast Anticancer Drug Screen. Data for the rad18 strain (AID 177); conditions: S. cerevisiae rad18 mutant growth inhibition, stronger effect = higher value
Summary of the method: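 Compounds are applied to a repair-deficient yeast strain, and growth is compared with that of vehicle-treated cultures to give percent inhibition.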

[16] = NCI Yeast Anticancer Drug Screen. Data for the rad50EPP+ strain (AID 151);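 also: 0% = growth of vehicle-treated control cultures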; conditions: S. cerevisiae rad50 mutant strain, stronger effect = higher value
Summary of the method: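 rad50EPP+ yeast treated with test compounds. Readout: growth vs vehicle control.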

[17] = at 5.0 µM (retest, dose inferred, filed as 0.5)
[18] = at 50.0 µM (retest, dose inferred, filed as 5.0)

Measured: growth inhibition

COc1oc(C(=O)NC2CCCCC2)c(-c2ccc(Cl)cc2)c1S(=O)(=O)c1ccccc1
inactive: [1]; at 1.2 µM -5% | [1]; at 3.7 µM 7% | [1]; at 11.0 µM 56% | [2]; at 1.2 µM -19% | [2]; at 3.7 µM -5% | [2]; at 11.0 µM 68% | [3]; at 1.2 µM -21% | [3]; at 3.7 µM -17% | [3]; at 11.0 µM 60% | [4]; at 1.2 µM -29% | [4]; at 3.7 µM -2% | [4]; [17] 64% | [4]; at 11.0 µM 48% | [5]; at 1.2 µM 1% | [5]; at 3.7 µM 3% | [5]; [17] 22% | [6]; at 1.2 µM -22% | [6]; at 3.7 µM -17% | [6]; at 11.0 µM 23% | [7]; [17] -10% | [8]; at 1.2 µM -1% | [8]; at 3.7 µM 0% | [8]; at 11.0 µM 30% | [9]; [17] 15% | [10]; at 1.2 µM -18% | [10]; at 3.7 µM -25% | [10]; [17] 8% | [10]; at 11.0 µM 47% | [11]; at 1.2 µM -1% | [11]; at 3.7 µM 22% | [12]; at 1.2 µM -20% | [12]; at 3.7 µM -7% | [12]; at 11.0 µM 41% | [13]; at 1.2 µM -4% | [13]; at 3.7 µM -1% | [13]; at 11.0 µM 52% | [14]; [17] 16% | [14]; at 50.0 µM 45.4% | [15]; at 1.2 µM -6% | [15]; at 3.7 µM -1% | [15]; at 11.0 µM 46%
active: [1]; at 33.0 µM 87% | [1]; at 100.0 µM 84% | [2]; at 33.0 µM 91% | [2]; at 100.0 µM 87% | [3]; at 33.0 µM 89% | [3]; at 100.0 µM 86% | [4]; at 33.0 µM 83% | [4]; [18] 92% | [4]; at 50.0 µM 75.1% | [4]; at 100.0 µM 78% | [5]; at 11.0 µM 70% | [5]; at 33.0 µM 92% | [5]; [18] 91% | [5]; at 50.0 µM 78.8% | [5]; at 100.0 µM 88% | [6]; at 33.0 µM 82% | [6]; at 100.0 µM 74% | [7]; [18] 88% | [7]; at 50.0 µM 78.2% | [8]; at 33.0 µM 91% | [8]; at 100.0 µM 83% | [9]; [18] 87% | [9]; at 50.0 µM 76.9% | [10]; at 33.0 µM 90% | [10]; [18] 88% | [10]; at 50.0 µM 72.5% | [10]; at 100.0 µM 84% | [11]; at 11.0 µM 89% | [11]; at 33.0 µM 91% | [11]; at 100.0 µM 82% | [12]; at 33.0 µM 84% | [12]; at 100.0 µM 81% | [13]; at 33.0 µM 89% | [13]; at 100.0 µM 84% | [14]; [18] 84% | [15]; at 33.0 µM 85% | [15]; at 100.0 µM 80%

CC1CC[C@]2(C(=O)O)CCC3(C)C(=CC(=O)C4[C@@]5(C)CCC(=O)C(C)(C)C5CC[C@]43C)[C@@H]2[C@H]1C (stereo partly specified)
active: [1]; at 11.0 µM 91% | [1]; at 33.0 µM 98% | [1]; at 100.0 µM 97% | [3]; at 11.0 µM 88% | [3]; at 33.0 µM 97% | [3]; at 100.0 µM 97% | [4]; at 11.0 µM 92% | [4]; at 33.0 µM 98% | [4]; [18] 97% | [4]; at 50.0 µM 90.8% | [4]; at 100.0 µM 97% | [5]; at 11.0 µM 88% | [5]; at 33.0 µM 95% | [5]; [18] 97% | [5]; at 50.0 µM 91.5% | [5]; at 100.0 µM 95% | [6]; at 11.0 µM 77% | [6]; at 33.0 µM 95% | [6]; at 100.0 µM 96% | [7]; [18] 96% | [7]; at 50.0 µM 89.8% | [8]; at 11.0 µM 92% | [8]; at 33.0 µM 97% | [8]; at 100.0 µM 97% | [9]; [18] 98% | [9]; at 50.0 µM 90.7% | [10]; at 11.0 µM 88% | [10]; at 33.0 µM 96% | [10]; [18] 97% | [10]; at 50.0 µM 91.7% | [10]; at 100.0 µM 96% | [11]; at 11.0 µM 88% | [11]; at 33.0 µM 98% | [11]; at 100.0 µM 97% | [12]; at 11.0 µM 83% | [12]; at 33.0 µM 96% | [12]; at 100.0 µM 96% | [13]; at 11.0 µM 91% | [13]; at 33.0 µM 98% | [13]; at 100.0 µM 97% | [14]; [18] 97% | [14]; at 50.0 µM 90.7% | [15]; at 11.0 µM 93% | [15]; at 33.0 µM 97% | [15]; at 100.0 µM 97%
inactive: [1]; at 1.2 µM 29% | [1]; at 3.7 µM 43% | [16]; at 1.2 µM 9% | [16]; at 3.7 µM 21% | [16]; at 11.0 µM 28% | [16]; at 33.0 µM 18% | [16]; at 100.0 µM 30% | [3]; at 1.2 µM 4% | [3]; at 3.7 µM 9% | [4]; at 1.2 µM 20% | [4]; at 3.7 µM 46% | [4]; [17] 4% | [5]; at 1.2 µM -2% | [5]; at 3.7 µM 38% | [5]; [17] 26% | [6]; at 1.2 µM -19% | [6]; at 3.7 µM -13% | [7]; [17] 7% | [8]; at 1.2 µM 1% | [8]; at 3.7 µM 37% | [9]; [17] 65% | [10]; at 1.2 µM 12% | [10]; at 3.7 µM 29% | [10]; [17] 58% | [11]; at 1.2 µM 12% | [11]; at 3.7 µM 13% | [12]; at 1.2 µM 14% | [12]; at 3.7 µM 14% | [13]; at 1.2 µM 29% | [13]; at 3.7 µM 30% | [14]; [17] 35% | [15]; at 1.2 µM 15% | [15]; at 3.7 µM 34%
